# HCMV antiviral = inhibitors of human cytomegalovirus | AID 1259415 | 410,000 compounds, 4.5% hits | HFF cells, HCMV-luciferase reporter, 72 h; active compounds read low | activity change, negative = inhibition, % at 57.5 µM; in the data active = activity change below about -60%; inconclusive = no clear call, values can overlap the other calls; inactive = above about -39%
#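 Two compound doses tested in HFFs infected with HCMV-luciferase, MOI 1 PFU/cell, 72 h at 37C. Lysate luminescence read with OneGlo; data normalized against buffer-only and 10uM Salinomycin inhibitor controls.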
# FMDV antiviral = blocks foot and mouth disease virus | FMDV antiviral cell-based qHTS | Potency, µM (top dose mostly 57.9 µM), for the others: at the highest dose activity change, negative = inhibition, most hits filed as inhibitors | 410,000 compounds, 1.2% hits; calls by dose curve; tested in HEK293T cells; note: read-out not given here; potency is the fitted concentration of half-maximal effect; nearly all actives have a fitted effect of over 45% in size
# Tb PYK inh = blocks Trypanosoma brucei pyruvate kinase; Q57TT1; TbPYK enzyme, Kinase-Glo Plus ATP luminescence, 45 min; Potency, µM (doses to about 76.8 µM), without a hit: top-dose activity, negative = inhibition, most hits filed as inhibitors; 410,000 compounds, 0.12% hits; AID 624173; note: potency is the fitted concentration of half-maximal effect; nearly all actives have a fitted effect of over 50% in size
#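 Luminescence from Kinase-Glo Plus, added after a 45-minute room-temperature reaction, served as the end-point read-out. The enzyme and substrate were preincubated with compound before ADP (130 uM final) initiated turnover. Concentration-effect curves came from normalized qHTS data.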
# RE007 growth inh = less growth of the S. pombe RE007 Vpr strain; Potency, µM (doses to about 92.2 µM), for the others: top-dose activity change, negative = less growth, usual class: inhibitors; S. pombe RE007 Vpr strain, BacTiter-Glo ATP luminescence, 24 h; 360,000 compounds, 0.21% hits; active = well fitted falling curve with a large enough effect; inconclusive = small, poorly fitted or top-dose-only effect; inactive = no such curve, though single readings can be large or run the other way; note: potency is the fitted concentration of half-maximal effect; nearly all actives have a fitted effect of over 50% in size
#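 Fission yeast RE007 carrying one integrated HIV-1 vpr copy, seeded at OD 0.01 in PMG+AL medium with 23 nL pinned compound. Grown 24 h at 30 degrees; viability read by BacTiter-Glo luminescence after 5 min.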
# Sm TGR block = blocks Schistosoma mansoni thioredoxin glutathione reductase; purified TGR, DTNB reduction, TNB absorbance 405 nm; Potency, µM (doses to about 114 µM), inactives show at the top dose activity change, negative = inhibition, actives largely listed as inhibitors; 360,000 compounds, 3% hits; note: potency is the fitted concentration of half-maximal effect; nearly all actives have a fitted effect of over 60% in size
#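 First, TGR (20 nM dispensed) and NADPH were mixed with compound. Second, a 15 min room-temperature incubation followed. Third, further NADPH and then DTNB were added to start the reaction. Finally, TNB absorbance was monitored kinetically.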
# FBPA Giardia inh = blocks Giardia fructose-bisphosphate aldolase activity | A8B2U2 | purified Giardia FBPA | Potency, µM (top dose mostly 59.6 µM), without a hit: top-dose activity, negative = inhibition, most hits filed as inhibitors | 290,000 compounds, 0.71% hits; note: potency is the fitted concentration of half-maximal effect; nearly all actives have a fitted effect of over 55% in size
# Target sequence (A8B2U2 whole entry, looked up): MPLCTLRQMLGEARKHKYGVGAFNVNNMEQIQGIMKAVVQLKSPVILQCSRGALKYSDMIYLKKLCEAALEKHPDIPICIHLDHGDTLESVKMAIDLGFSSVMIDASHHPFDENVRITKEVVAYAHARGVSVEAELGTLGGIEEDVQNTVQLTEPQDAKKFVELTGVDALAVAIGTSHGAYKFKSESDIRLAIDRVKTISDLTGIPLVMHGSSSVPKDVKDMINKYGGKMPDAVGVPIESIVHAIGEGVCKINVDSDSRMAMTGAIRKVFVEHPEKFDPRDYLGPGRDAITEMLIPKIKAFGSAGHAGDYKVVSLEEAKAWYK
#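 Giardia FBPA (40 nM reagent) was preincubated 10 min at RT with compound (up to 57.5 uM final), then substrate plus GAPDH/TPI/NAD/arsenate coupling system with diaphorase/resazurin was added; resorufin fluorescence (525/598 nm) was read after 20 min.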
# The depositor's hits bear a star; ? = inconclusive; / = no result shown; + = active, no number; ! = not active in a repeat; [ ] = dose if it differs, or a comment. An excerpt weighted towards active compounds, which were near 7.7% of everything screened. Unless noted, calls come from the whole dose curve; as a rule, active = well fitted curve in the direction sought with a large enough effect; inconclusive = small, poorly fitted or top-dose-only effect, or another doubt; inactive = no such curve, though single readings can be large; an effect the other way counts as inactive or inconclusive. % is set by controls: 0 for no effect and ±100 for the full control effect.
SMILES,HCMV antiviral,FMDV antiviral,Tb PYK inh,RE007 growth inh,Sm TGR block,FBPA Giardia inh
Clc1nssc1=Nc1ccccc1,/,-26.2%,?,?,?,?
CC1=C(c2ccc(NN=C(C#N)C#N)cc2)NNC(=O)C1,/,/,1.2%,/,/,/
O=C(NCc1ccco1)c1ccc(COc2ccccc2Cl)cc1,-27.5,-12.8%,-8.5%,-13.7%,?,0.0%
CCCCn1c(N)c(N(CCC(C)C)C(=O)c2cc(-c3ccco3)nc3ccccc23)c(=O)[nH]c1=O,-39.3,-0.5%,-8.2%,5.1%,-13.9%,/
O=C1N/C(=N\c2ccccn2)SC1Cc1ccccc1Cl (stereo not given),-11.7,13.4%,1.7%,-0.4%,8.5%,-5.5%
Cc1ccc(NC(=O)CSc2nc(C3CCCC3)nc3c2c(=O)n(C)c(=O)n3C)c(C)c1,1.9,-12.2%,2.1%,/,-1.3%,/
CCCCC(=O)NC(c1ccccc1OC)c1ccc2cccnc2c1O (stereo not given),+,-16.0%,-3.6%,-25.8%,-0.5%,22.7%
Cc1cc(C)n(-c2nc3cc(Cl)c(Cl)cc3nc2Nc2ccc(F)cc2C)n1,11.8,-9.3%,4.2%,/,5.1%,/
CN(c1ncnc(N)c1[N+](=O)[O-])C1CCCCC1,-94.0*,-14.1%,0.3%,-29.3%,5.5%,-6.9%
O=C(C1CCCN(S(=O)(=O)c2cccc3nonc23)C1)N1CCN(c2cccc(Cl)c2)CC1 (stereo not given),-64.9*!,-7.6%,-21.4%,-11.7%,3.3%,-3.7%
COC(=O)c1ccc(NC(=O)CSc2nccn2Cc2ccc(Cl)cc2)cc1,-32.4,-17.4%,-4.2%,/,-1.3%,/
O=C(N[C@H](C(=O)N1CCC[C@H]1C(=O)NCCc1ccccc1Cl)c1ccccc1)c1ccco1,-22.2,/,/,/,/,/
CCN(CC)CCCNC(=S)N1CCN(c2nc(-c3ccccc3)cs2)CC1,-31.5,-25.5%,-4.5%,-25.9%,?,0.0%
O=[N+]([O-])c1ccc2c(c1)N([O-])C1(CCCCC1)[N+]2=O,2.6,-21.3%,?,5.3%,2.82µM*,7.92µM*
Cc1cc(C(=O)CSc2nnnn2C)c(C)n1CCc1ccc(F)cc1,25.4,0.3%,-5.0%,-4.2%,-3.0%,2.2%
CC1(c2ccccc2)NC(=O)N(CC(=O)NCCC2=CCCCC2)C1=O (stereo not given),-69.3*,8.4%,0.1%,-12.4%,9.8%,-1.0%
COc1ccc(C(=O)/C(=C\c2ccco2)N2C=CC=CC2=C(C#N)C#N)cc1,/,11.2µM*,-15.6%,-19.9%,?,-1.5%
COCCNC(=O)CS(=O)Cc1nc(-c2ccccc2C)oc1C (stereo not given),-34.6,-3.1%,-9.5%,9.5%,39.8µM*,0.2%
COc1ccc2c3c([nH]c2c1)[C@@H](CO)N(C(=O)C1CCOCC1)CC31CCN(Cc2nccs2)CC1,-4.6,/,/,/,/,/
Cc1cccc(-n2ncc(C(=O)Nc3ccc4c(c3)OCO4)c2C2CCN(C(=O)OC(C)(C)C)CC2)c1,?,19.6%,-2.3%[15.4 µM],/,-26.6%,/
CCCNc1nc2c(c(=O)n(C)c(=O)n2C)n1Cc1cccc(C)c1,-62.3*,?,1.2%,17.9%,0.0%,4.4%
COc1cc(CN2CCc3ccc(NC(=O)CCc4ccccc4OC)cc3C2)ccc1O,-10.2,-0.7%,-5.0%,-10.9%,12.6µM*,-7.3%
CC(C)N1C(=O)S/C(=C/c2ccc(Sc3nc4ccccc4[nH]3)o2)C1=O,-84.9*,11.2µM*,-4.5%,1.6%,-21.9%,-22.5%
O=C(N/N=C/C(Cl)=C/c1ccc([N+](=O)[O-])cc1)C(=O)Nc1ccc(C(=O)O)cc1,?,-25.0%,-2.5%,18.9%,?,-8.0%
O=c1ccn(-c2cccc(C(F)(F)F)c2)nc1-c1ccn(-c2ccccc2)n1,-37.8,-8.9%,-2.3%,0.0%,0.0%,31.6µM*
SMILES,HCMV antiviral,FMDV antiviral,Tb PYK inh,RE007 growth inh,Sm TGR block,FBPA Giardia inh
Cc1ccccc1C(=O)Nc1ccnn1C1CCN(C(=O)c2cnsn2)CC1,-21.5,-7.6%,0.3%,6.2%,-26.7%,-12.0%
Cc1onc(-c2ccccc2)c1C(=O)Nc1ccc(Cl)c(S(=O)(=O)N2CCOCC2)c1,-102.6*,?,4.9%,-0.1%,0.9%,/
COc1ccc(NC(=S)NC2CCCCC2)c(OC)c1,-25.5,40.3%,1.7%,7.2%,-9.6%,-3.2%
O=C(c1cc(-c2ccc(Cl)cc2)on1)N1CCOCC1,50.7,-41.1%,0.9%,3.7%,0.1%,6.1%
CCCCN(C)C(=O)c1sc(=O)n(Cc2c(C)cccc2C)c1C,-61.2*,-7.9%,-0.1%,0.2%[18.4 µM],/,/
CCOc1ccccc1CN1CCc2nc(N3CCN(C)CC3)ncc2C1,-6.0,-11.6%,3.0%,/,1.4%,/
Cc1nc2sc(C(c3ccc(Cl)cc3)N3CCOCC3)c(O)n2n1 (stereo not given),-100.6*,-2.4%,2.2%,2.2%,11.8%,5.7%
CCOC(=O)c1ccc(N=C2SC(C(=O)Nc3ccc(C(=O)O)cc3)CC(=O)N2Cc2cccs2)cc1 (stereo not given),-70.9*,-21.0%,-9.1%,11.4%,4.2%,-4.4%
COC(=O)c1[nH]c(C)c(/C(O)=C2\C(=O)C(=O)N(CCN(C)C)C2c2ccc(C)o2)c1C (stereo not given),30.3,-10.9%,-4.3%,-10.6%,31.6µM*,-14.9%
Cc1nc([N+](=O)[O-])c(Sc2nc3ccccc3n2C)n1Cc1ccccc1,49.8,25.1µM*,-13.8%,-5.7%,8.91µM*,-0.9%
O=C1NC(=S)NC(=O)C1=Cc1ccc(OCC(=O)N2CCCC2)cc1,14.2,-9.9%,?,1.8%,10µM*,/
Cc1ccc(/C=C/C(=O)OCC(=O)NC(C)C)o1,-23.0,-7.2%,-13.5%,0.1%,50.1µM*,0.0%
O=C(NCc1ccco1)C1=CN2CCN(Cc3ccccc3)C(=O)N=C2O1,0.0,/,/,/,/,/
CN1CCc2c1nc1ccccc1c2N=C1CCCN1Cc1ccccc1,-61.3*,-27.7%,-8.5%,-0.5%,-1.4%,-14.6%
CN1C(=O)C(C(Nc2ccccc2)c2ccccc2)c2ccccc21 (stereo not given),-4.1,/,/,/,/,/
COc1nc2ccccc2nc1CCC(=O)O,-19.2,-5.5%,-3.5%,10.3%,0.1µM*,4.6%
CCCCCCCCn1ccc(=N)cc1,?,?,-7.9%,3.9%,10.5%,6.1%
COc1ccc(N=C2SCC(=O)N2CCc2ccc(OC)c(OC)c2)cc1,-23.3,?,1.1%,5.8%,-5.7%,-2.0%
O=c1[nH]c2cc(C(F)(F)F)c(N3CCOCC3)cc2n(CP(=O)(O)O)c1=O,/,-16.6%,-16.1%,/,/,5.6%
CCc1ccc2c(c1)c(=O)c(C(=O)c1ccc(C)cc1)cn2CC(=O)Nc1ccc2c(c1)OCCO2,-13.1,-12.3%,6.2%,/,-0.4%,/
O=C(Cn1c(=O)n(Cc2ccco2)c(=O)c2c3c(sc21)CCCCC3)Nc1ccccc1,-14.7,-1.5%,-8.4%,1.7%,10µM*,-8.2%
CC1(C)OC(=O)C(=NNc2ccccc2)C(=O)O1,-4.4,23.0%,4.2%,-6.2%,0.0%,-4.7%

# From PubChem
